# Experimental data: the supplement of paper PMC9135407
# Values joined by “and” are separate entries in the source; they are usually repeats but may differ in a detail not shown here. Equal entries are not always repeated. Structures can show the parent of a compound that is named as a salt. The whole screen tested about 5,800 compounds, of which about 620 (11%) showed activity. For the sample, actives were picked, then their nearest neighbours and some compounds at random. Unmarked numbers belong to inactive results.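 The calls were made as follows: active = score above a cut-off or among the top three wells of a plate; in these data no inactive exceeds 0.85.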
# System: primary human hepatic stellate cells (donor 1)
# Experiment: scaled lipid accumulation score (0 = DMSO-like, 1 = nortriptyline-like); higher = stronger HSC inactivation (lipid re-accumulation), active = hit call of the paper
# Conditions: 48 h
# [1] = library stock concentration: 3.33 mM
# [2] = library stock concentration: 6.4 mM
# [3] = library stock concentration: 10 mM
# [4] = library stock concentration: 80 uM
# [5] = library stock concentration: 400 uM
# [6] = library stock concentration: 2 mM
# [7] = library stock concentration: 1 mM
smiles,measurement,setting,value
CNC(=C[N+](=O)[O-])NCCSCc1ccc(CN(C)C)o1 [Ranitidine],scaled lipid accumulation score,[1],≤ 0
same,scaled lipid accumulation score,[2],≤ 0
same,scaled lipid accumulation score,[3],0.049 and ≤ 0
CNC(=C[N+](=O)[O-])NCCSCc1ccc(CN(C)C)o1 [Ranitidine hydrochloride],scaled lipid accumulation score,,≤ 0
same,scaled lipid accumulation score,[3],≤ 0 and ≤ -0.006
CNC(=C[N+](=O)[O-])NCCSCc1ccc(CN(C)C)o1 [Ranitidine HCl],scaled lipid accumulation score,[2],≤ 0
Cc1ccc(NC(=O)NCCSCc2ccc(CN(C)C)o2)cc1Cl,scaled lipid accumulation score,[3],0.931 (active)
CN(C)C/C=C/C(=O)Nc1ccc(C(=O)Nc2cccc(Nc3ncc(Cl)c(-c4c[nH]c5ccccc45)n3)c2)cc1,scaled lipid accumulation score,[4],0.587
same,scaled lipid accumulation score,[5],0.669
same,scaled lipid accumulation score,[6],0.638
same,scaled lipid accumulation score,[3],0.41
CN(C)C/C=C/C(=O)Nc1ccc(C(=O)Nc2cccc(Nc3nccc(-c4cccnc4)n3)c2)cc1,scaled lipid accumulation score,[3],1.15 (active)
CN(C)C/C=C/C(=O)Nc1cccc(Nc2ncc3c(n2)N(C)c2ccccc2C(=O)N3C)c1,scaled lipid accumulation score,[4],≤ -0.009
same,scaled lipid accumulation score,[5],0.1
same,scaled lipid accumulation score,[6],0.846
same,scaled lipid accumulation score,[3],0.566
Cc1cc(NC(=O)c2cccc(NC(=O)C=CCN(C)C)c2)ccc1Nc1nccc(-c2cccnc2)n1,scaled lipid accumulation score,[1],1.08 (active)
same,scaled lipid accumulation score,[3],1.02 (active)
C[C@@H]1CC2C3C[C@H](F)C4=CC(=O)C=C[C@]4(C)[C@@]3(F)[C@@H](O)C[C@]2(C)[C@@]1(O)C(=O)COC(=O)C(C)(C)C (stereo not given in full) [Flumethazone pivalate],scaled lipid accumulation score,library stock concentration: 4 mM,0.012
same,scaled lipid accumulation score,[3],≤ 0
"c1ccc2c(-c3ccncc3)c[nH]c2c1 [Rho Kinase Inhibitor III, Rockout]",scaled lipid accumulation score,[1],≤ 0
COc1ccc(-c2ccc3cc(C(=O)O)ccc3c2)cc1C12CC3CC(CC(C3)C1)C2,scaled lipid accumulation score,[3],0.008
COc1ccc(-c2ccc3cc(C(=O)O)ccc3c2)cc1C12CC3CC(CC(C3)C1)C2 [Adapalene],scaled lipid accumulation score,[1],≤ 0
same,scaled lipid accumulation score,[3],≤ 0
COc1cc(-c2cc(-c3cccc(O)c3)cnc2N)cc(OC)c1OC,scaled lipid accumulation score,[1],≤ -0.009
same,scaled lipid accumulation score,[3],≤ 0
"CC(=O)NC(CC(=O)O)C(=O)O (racemic) [Aspartic acid, N-acetyl (R,S)]",scaled lipid accumulation score,,0.182
Cl.N/C(=N\C(=O)c1nc(Cl)c(N)nc1N)NCc1ccccc1 [Benzamil hydrochloride],scaled lipid accumulation score,[3],1.09 (active)
N[C@H](Cc1ccccc1)C(=O)O [D-phenylalanine],scaled lipid accumulation score,[3],≤ -0.022
Cl.N/C(=N\Cc1ccccc1)NC(=O)c1nc(Cl)c(N)nc1N,scaled lipid accumulation score,library stock concentration: 14 mM,1.1 (active)
NC(=O)NC(=O)Cc1ccccc1 [Phenacemide],scaled lipid accumulation score,[3],≤ 0
Cl.N/C(=N\C(=O)c1nc(Cl)c(N)nc1N)NCc1ccc(Cl)cc1Cl,scaled lipid accumulation score,library stock concentration: 11.8 mM,0.876 (active)
N/C(=N\C(=O)c1nc(Cl)c(N)nc1N)NCc1ccccc1 [Benzamil],scaled lipid accumulation score,library stock concentration: 6.3 mM,0.287
N/C(=N\C(=O)c1nc(Cl)c(N)nc1N)NCc1ccccc1 [Benzamil hydrochloride],scaled lipid accumulation score,,0.168
"CCCCC/C=C\CCCC/C=C\C/C=C\CCCC(=O)O [5(Z),8(Z),14(Z)-Eicosatrienoic Acid]",scaled lipid accumulation score,[7],≤ 0
CCCCC[C@H](O)/C=C/[C@@H]1[C@H](C/C=C\CCCC(=O)O)[C@@H](O)C[C@H]1O [8-iso Prostaglandin F2.alpha.],scaled lipid accumulation score,[7],≤ 0
CC(C)(C)n1nc(-c2cccc3ccccc23)c2c(N)ncnc21 [1-Naphthyl PP1],scaled lipid accumulation score,[3],0.016
"CC(C)(C)C#Cc1cc(N(C(=O)[C@H]2CC[C@H](C)CC2)[C@H]2CC[C@H](O)CC2)c(C(=O)O)s1 [VX-222 (VCH-222, Lomibuvir)]",scaled lipid accumulation score,[1],≤ 0
same,scaled lipid accumulation score,[3],0.047
Cc1c(O)c(=O)ccn1C,scaled lipid accumulation score,[3],≤ 0
O.O.O.O.O=C([O-])CC(O)(CC(=O)[O-])C(=O)[O-].[Li+].[Li+].[Li+] [Lithium citrate],scaled lipid accumulation score,library stock concentration: 9.5 mM,≤ 0
same,scaled lipid accumulation score,[3],0.016
CCCCC/C=C\C\C=C/C=C/C=C/CC(=O)CCCC(=O)O [5-Ketoeicosatetraenoic acid],scaled lipid accumulation score,library stock concentration: 100 uM,≤ -0.021
CC(C)NCC(O)COc1ccccc1-n1cccc1 (stereo not given) [Isamoltane hemifumarate],scaled lipid accumulation score,[3],0.25
CCCCCC=CCC=CCC=CCC=CCCCC(=O)SCC(O)CO (stereo not given) [Arachidonoyl-1-thio-Glycerol],scaled lipid accumulation score,[7],0.021
CC(C)(Oc1ccc(Cl)cc1)C(=O)OCCOC(=O)c1cccnc1 [Etofibrate],scaled lipid accumulation score,[1],≤ 0
same,scaled lipid accumulation score,[3],≤ -0.001
C[C@@H]1C[C@H]2[C@@H]3CCC4=CC(=O)C=C[C@]4(C)[C@@]3(F)[C@@H](O)C[C@]2(C)[C@@]1(O)C(=O)CO [Dexamethasone],scaled lipid accumulation score,library stock concentration: 5.1 mM,≤ -0.006 and ≤ -0.001
same,scaled lipid accumulation score,[3],≤ 0 and ≤ -0.006
same,scaled lipid accumulation score,library stock concentration: 12.7 mM,0.007
C[C@@H]1C[C@H]2[C@@H]3CCC4=CC(=O)C=C[C@]4(C)[C@@]3(F)[C@@H](O)C[C@]2(C)[C@@]1(O)C(=O)CO [Dexamethasone (DHAP)],scaled lipid accumulation score,[1],0.017
same,scaled lipid accumulation score,[3],≤ 0
CN(C)CCC=C1c2ccccc2Sc2ccc(Cl)cc21 [Chlorprothixene],scaled lipid accumulation score,[3],1.03 (active)
CN(C)CC/C=C1/c2ccccc2Sc2ccc(Cl)cc21 [Chlorprothixene hydrochloride],scaled lipid accumulation score,library stock concentration: 5.7 mM,0.756
same,scaled lipid accumulation score,[3],0.429 and 0.701
CN(C)CC/C=C1/c2ccccc2Sc2ccc(Cl)cc21 [Chlorprothixene],scaled lipid accumulation score,[1],0.345
CN(C)CC/C=C1\c2ccccc2CSc2ccccc21 [Dosulepin hydrochloride],scaled lipid accumulation score,,0.845
CN(C)CC/C=C1\c2ccccc2Sc2ccc(Cl)cc21.Cl [Chlorprothixene hydrochloride],scaled lipid accumulation score,,0.902 (active)
C[C@@H]1O[C@@H]1P(=O)(O)O [Fosfomycin],scaled lipid accumulation score,[3],≤ 0
C[C@@H]1O[C@@H]1P(=O)(O)O [Phosphomycin disodium],scaled lipid accumulation score,[3],≤ -0.055
